Test [1] addresses human Neurokinin, NK2 Receptor, TACR2 (gene 6865) (UniProt P21452). Briefly: NVS_GPCR_hNK2: NovaScreen (NVS) G Protein-Coupled Receptor Assay for human Neurokinin, NK2 Receptor (AID 2283278).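 Further: actives reduce bound radioligand signal relative to DMSO baseline.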 The gist of the method:
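Cell-free radioligand binding using receptor protein extracted from CHO cells; readings taken 4 hours after chemical dosing by filter-based scintillation counting. Primary screen ran single concentration (25 uM) in duplicate; actives followed up in concentration series, loss-of-signal versus DMSO baseline.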

Test [2] addresses human Orphanin, Opioid Related Nociceptin Receptor 1 (ORL1), OPRL1 (gene 4987) (UniProt P41146). Briefly: NVS_GPCR_hORL1: NovaScreen (NVS) G Protein-Coupled Receptor Assay for human Orphanin, Opioid Related Nociceptin Receptor 1 (ORL1) (AID 2283283). The gist of the method: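 Cell-free binding using HEK293-derived receptor protein: radioligand displacement measured by filter scintillation 1 hour after dosing. Primary testing at 25 uM in duplicate, followed by singleton concentration series up to 50 uM; DMSO served as negative control.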

The target of test [3] is human Opioid Receptor Delta 1 (Opiate D1), OPRD1 (gene 4985) (UniProt P41143). Put plainly: NVS_GPCR_hOpiate_D1: NovaScreen (NVS) G Protein-Coupled Receptor Assay for human Opioid Receptor Delta 1 (Opiate D1) (AID 2283280). The gist of the method: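 Membrane preparations from CHO cells bearing the human receptor were incubated 1 h with test chemical, and bound radioligand was counted after filtration. Actives from 25 uM duplicate screening were retested in concentration-response.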

Test [4] deals with human Neurotensin Receptor (NTS), NTSR1 (gene 4923) (UniProt P30989). Briefly: NVS_GPCR_hNTS: NovaScreen (NVS) G Protein-Coupled Receptor Assay for human Neurotensin Receptor (NTS) (AID 2283279). The procedure: (§1) NVS_GPCR_hNTS is a biochemical, single-readout assay that uses extracted gene-proteins from CHO in a cell-free assay. Measurements were taken 1 hour after chemical dosing in a 96-well plate.NVS_GPCR_hNTS is one of one assay component(s) measured or calculated from the NVS_GPCR_hNTS assay. It is designed to make measurements of radioligand binding, a form of binding reporter, as detected with scintillation counting signals by Filter-based radiodetection technology.Data from the assay component NVS_GPCR_hNTS was analyzed into 1 assay endpoint. This assay endpoint, NVS_GPCR_hNTS, was analyzed in the positive analysis fitting direction relative to DMSO as the negative control and baseline of activity. Using a type of binding reporter, loss-of-signal activity can be used to understand changes in the binding as they relate to the gene NTSR1. Furthermore, this assay endpoint can be referred to as a primary readout, because the performed assay has only produced 1 assay endpoint. To generalize the intended target to other relatable targets, this assay endpoint is annotated to the gpcr intended target family, where the subfamily is rhodopsin-like receptor.
Binding assays used specific radioligands (tritiated, iodinated) with non-radioactive competitive displacement ligands in agonist or antagonist protocols (as indicated) and various reference compounds and inhibitors to titrate specific binding to receptors and transporters. Most enzyme assays (CYPs, kinases, phosphatases, proteases, HDACs) used recombinant protein and specific substrates (fluorescence mostly, some colorimetric and radioactive) and inhibitors, followed by a biochemical separation of substrate and product. All assays for the biochemical HTS were initially run in duplicate at a single concentration (10 uM for CYP450 assays and 25 uM for all others). Assay-chemical combinations meeting a pre-defined threshold (e.g., 30% inhibition and other criteria defined below) were then run in singleton concentration-response format with maximum concentration of 20 uM for CYPs and 50 uM for all others. Each assay was run with positive and negative controls, and concurrent controls on every plate. The follow-up (secondary) screen tested active chemical-pairs in concentration series, as well as a few additional assays not tested in the primary screen, some selected negative inactives, and several cases re-run in the concentration series for confirmatory purposes.

The target of test [5] is human Vasopressin 1A Receptor (V1A), AVPR1A (gene 552) (UniProt P37288). Put plainly: NVS_GPCR_hV1A: NovaScreen (NVS) G Protein-Coupled Receptor Assay for human Vasopressin 1A Receptor (V1A) (AID 2283284). The procedure, abridged:
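Single-concentration duplicate screen at 25 uM, with concentration-response follow-up (top 50 uM) for actives. The assay measured displacement of a radioligand from human platelet-derived receptor after 1.5 h, detected by filtration and scintillation counting.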

Test [6] concerns rabbit Platelet Activating Factor Receptor (PAF), gene 100354046. Briefly: NVS_GPCR_rabPAF: NovaScreen (NVS) G Protein-Coupled Receptor Assay for rabbit Platelet Activating Factor Receptor (PAF) (AID 2283287). The gist of the method:
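Rabbit platelet membrane preparation; radioligand displacement read by filter-based scintillation counting 1 h after dosing, loss of signal versus DMSO. Primary screen in duplicate at 25 uM, actives followed up in concentration series.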

The target of test [7] is rat Serotonin, 5-Hydroxytryptamine Receptor 1 (5HT1), Non-Selective Binding, Htr1a (gene 24473) (UniProt P19327). Put plainly: NVS_GPCR_r5HT1_NonSelective: NovaScreen (NVS) G Protein-Coupled Receptor Assay for rat Serotonin, 5-Hydroxytryptamine Receptor 1 (5HT1), Non-Selective Binding (AID 2283286). The procedure:
NVS_GPCR_r5HT1_NonSelective is a biochemical, single-readout assay that uses extracted gene-proteins from Rat cortical membranes in a tissue-based cell-free assay. Measurements were taken 1 hour after chemical dosing in a 48-well plate.NVS_GPCR_r5HT1_NonSelective is one of one assay component(s) measured or calculated from the NVS_GPCR_r5HT1_NonSelective assay. It is designed to make measurements of radioligand binding, a form of binding reporter, as detected with scintillation counting signals by Filter-based radiodetection technology.Data from the assay component NVS_GPCR_r5HT1_NonSelective was analyzed into 1 assay endpoint. This assay endpoint, NVS_GPCR_r5HT1_NonSelective, was analyzed in the positive analysis fitting direction relative to DMSO as the negative control and baseline of activity. Using a type of binding reporter, loss-of-signal activity can be used to understand changes in the binding as they relate to the gene Htr1a. Furthermore, this assay endpoint can be referred to as a primary readout, because the performed assay has only produced 1 assay endpoint. To generalize the intended target to other relatable targets, this assay endpoint is annotated to the gpcr intended target family, where the subfamily is rhodopsin-like receptor. […]

The target of test [8] is human Purinergic Receptor P2Y, P2RY1 (gene 5028) (UniProt P47900). Put plainly: NVS_GPCR_hPY2: NovaScreen (NVS) G Protein-Coupled Receptor Assay for human Purinergic Receptor P2Y (AID 2283281). The procedure, abridged: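 Filtration scintillation readout of radioligand displacement on U937 extract, measured 1 h post-dosing. Single 25 uM duplicate screen, then singleton concentration series to 50 uM for chemicals passing threshold; DMSO as baseline.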

Test [9] deals with 5-hydroxytryptamine receptor 2C (pig). Briefly: NVS_GPCR_p5HT2C: NovaScreen (NVS) G Protein-Coupled Receptor Assay for pig Serotonin, 5-Hydroxytryptamine Receptor 2C (5HT2C) (AID 2283288). The gist of the method: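 Radioligand displacement on membranes from pig choroid plexus, detected by filter scintillation counting after 1 h. Tested first at a single 25 uM in duplicate, then in concentration-response for actives; DMSO served as baseline.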

The target in test [10] is human Thromboxane A2 Receptor (TXA2), TBXA2R (gene 6915) (UniProt P21731). Briefly: NVS_GPCR_hTXA2: NovaScreen (NVS) G Protein-Coupled Receptor Assay for human Thromboxane A2 Receptor (TXA2) (AID 2283282).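 Further: actives reduce bound radioligand signal relative to DMSO baseline.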 The procedure:
as §1, with “NVS_GPCR_hTXA2” for “NVS_GPCR_hNTS”, “Human platelets” for “CHO”, “plate.NVS_GPCR_hTXA2” for “plate.NVS_GPCR_hNTS”, “NVS_GPCR_hTXA2,” for “NVS_GPCR_hNTS,”, “TBXA2R.” for “NTSR1.”
Binding assays used specific radioligands (tritiated, iodinated) with non-radioactive competitive displacement ligands in agonist or antagonist protocols (as indicated) and various reference compounds and inhibitors to titrate specific binding to receptors and transporters. Most enzyme assays (CYPs, kinases, phosphatases, proteases, HDACs) used recombinant protein and specific substrates (fluorescence mostly, some colorimetric and radioactive) and inhibitors, followed by a biochemical separation of substrate and product. All assays for the biochemical HTS were initially run in duplicate at a single concentration (10 uM for CYP450 assays and 25 uM for all others). […] Each assay was run with positive and negative controls, and concurrent controls on every plate. […]

Molecules are shown by their SMILES. Values joined by “and” are separate entries in the source; they are usually repeats but may differ in a detail not shown here. Equal entries are not always repeated. Results filed as inconclusive are left out. Some compounds were tested as several samples or in several runs, with calls that do not always agree. Active and inactive are the calls of the source. How the source made its calls: active means hit-call score of the fitted dose curve at least 0.9, where 1 is the maximum; inconclusive means response in the unintended direction; inactive means score below 0.9.

human Neurokinin, NK2 Receptor, TACR2 (gene 6865), sequence (P21452 whole entry, looked up): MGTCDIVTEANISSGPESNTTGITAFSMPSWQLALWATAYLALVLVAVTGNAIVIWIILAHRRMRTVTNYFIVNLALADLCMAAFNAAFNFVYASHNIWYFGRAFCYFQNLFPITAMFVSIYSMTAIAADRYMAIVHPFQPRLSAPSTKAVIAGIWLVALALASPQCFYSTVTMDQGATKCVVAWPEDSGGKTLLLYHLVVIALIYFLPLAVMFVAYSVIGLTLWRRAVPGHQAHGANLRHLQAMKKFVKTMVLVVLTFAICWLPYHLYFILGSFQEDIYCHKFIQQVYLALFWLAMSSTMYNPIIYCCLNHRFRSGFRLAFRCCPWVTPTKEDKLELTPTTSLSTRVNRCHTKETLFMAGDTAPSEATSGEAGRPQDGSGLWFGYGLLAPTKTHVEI
human Neurotensin Receptor (NTS), NTSR1 (gene 4923), sequence (P30989 whole entry, looked up): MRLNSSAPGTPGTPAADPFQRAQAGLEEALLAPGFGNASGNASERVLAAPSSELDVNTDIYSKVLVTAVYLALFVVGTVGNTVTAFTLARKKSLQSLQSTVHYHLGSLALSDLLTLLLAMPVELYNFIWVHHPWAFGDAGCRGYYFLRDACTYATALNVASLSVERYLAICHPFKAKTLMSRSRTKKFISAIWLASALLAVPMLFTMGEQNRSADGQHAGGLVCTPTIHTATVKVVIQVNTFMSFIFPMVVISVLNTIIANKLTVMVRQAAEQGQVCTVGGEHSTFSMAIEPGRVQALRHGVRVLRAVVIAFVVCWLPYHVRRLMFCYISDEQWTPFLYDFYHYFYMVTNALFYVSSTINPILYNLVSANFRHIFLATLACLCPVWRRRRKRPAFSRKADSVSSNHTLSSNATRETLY
human Opioid Receptor Delta 1 (Opiate D1), OPRD1 (gene 4985), sequence (P41143 whole entry, looked up): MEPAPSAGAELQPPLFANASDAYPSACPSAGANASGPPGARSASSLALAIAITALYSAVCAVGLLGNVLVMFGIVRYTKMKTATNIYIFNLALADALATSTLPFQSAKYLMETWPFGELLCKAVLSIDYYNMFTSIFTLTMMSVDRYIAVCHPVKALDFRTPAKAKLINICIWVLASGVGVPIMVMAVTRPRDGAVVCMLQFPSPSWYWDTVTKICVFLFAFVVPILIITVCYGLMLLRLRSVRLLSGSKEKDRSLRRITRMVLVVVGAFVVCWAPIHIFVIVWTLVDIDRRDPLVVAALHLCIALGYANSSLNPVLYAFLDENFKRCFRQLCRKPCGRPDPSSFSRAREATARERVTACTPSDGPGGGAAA
human Thromboxane A2 Receptor (TXA2), TBXA2R (gene 6915), sequence (P21731 whole entry, looked up): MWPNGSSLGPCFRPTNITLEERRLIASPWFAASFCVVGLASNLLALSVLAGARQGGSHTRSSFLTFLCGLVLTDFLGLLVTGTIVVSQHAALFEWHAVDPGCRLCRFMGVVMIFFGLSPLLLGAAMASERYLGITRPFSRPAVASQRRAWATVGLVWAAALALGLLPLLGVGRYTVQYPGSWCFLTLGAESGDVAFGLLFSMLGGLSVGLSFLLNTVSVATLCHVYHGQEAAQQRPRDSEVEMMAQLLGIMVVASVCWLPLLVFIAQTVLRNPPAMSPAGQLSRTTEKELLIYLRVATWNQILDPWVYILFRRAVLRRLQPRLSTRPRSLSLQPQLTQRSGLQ
human Vasopressin 1A Receptor (V1A), AVPR1A (gene 552), sequence (P37288 whole entry, looked up): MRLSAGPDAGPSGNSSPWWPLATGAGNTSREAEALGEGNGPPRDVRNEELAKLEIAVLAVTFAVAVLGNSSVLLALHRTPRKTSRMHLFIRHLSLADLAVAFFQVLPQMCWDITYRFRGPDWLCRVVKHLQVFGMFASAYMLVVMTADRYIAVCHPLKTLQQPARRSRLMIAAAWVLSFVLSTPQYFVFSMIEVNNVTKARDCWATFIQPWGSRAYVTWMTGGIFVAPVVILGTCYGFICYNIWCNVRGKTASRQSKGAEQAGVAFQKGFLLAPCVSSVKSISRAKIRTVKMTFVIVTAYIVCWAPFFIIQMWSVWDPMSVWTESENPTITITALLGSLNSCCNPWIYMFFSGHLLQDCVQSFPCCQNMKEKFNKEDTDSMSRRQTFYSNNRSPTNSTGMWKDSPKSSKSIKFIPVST
rat Serotonin, 5-Hydroxytryptamine Receptor 1 (5HT1), Non-Selective Binding, Htr1a (gene 24473), sequence (P19327 whole entry, looked up): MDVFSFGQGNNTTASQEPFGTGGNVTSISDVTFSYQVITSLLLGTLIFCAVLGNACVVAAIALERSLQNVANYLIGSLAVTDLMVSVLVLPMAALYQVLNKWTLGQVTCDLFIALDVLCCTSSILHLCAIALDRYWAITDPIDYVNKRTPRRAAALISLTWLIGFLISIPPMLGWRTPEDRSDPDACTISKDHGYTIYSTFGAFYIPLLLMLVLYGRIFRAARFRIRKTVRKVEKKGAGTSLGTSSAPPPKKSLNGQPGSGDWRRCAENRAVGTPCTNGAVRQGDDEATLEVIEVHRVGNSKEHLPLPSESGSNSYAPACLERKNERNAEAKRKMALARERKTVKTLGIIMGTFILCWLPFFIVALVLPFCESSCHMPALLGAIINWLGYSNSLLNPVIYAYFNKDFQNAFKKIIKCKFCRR
human Orphanin, Opioid Related Nociceptin Receptor 1 (ORL1), OPRL1 (gene 4987), sequence (P41146 whole entry, looked up): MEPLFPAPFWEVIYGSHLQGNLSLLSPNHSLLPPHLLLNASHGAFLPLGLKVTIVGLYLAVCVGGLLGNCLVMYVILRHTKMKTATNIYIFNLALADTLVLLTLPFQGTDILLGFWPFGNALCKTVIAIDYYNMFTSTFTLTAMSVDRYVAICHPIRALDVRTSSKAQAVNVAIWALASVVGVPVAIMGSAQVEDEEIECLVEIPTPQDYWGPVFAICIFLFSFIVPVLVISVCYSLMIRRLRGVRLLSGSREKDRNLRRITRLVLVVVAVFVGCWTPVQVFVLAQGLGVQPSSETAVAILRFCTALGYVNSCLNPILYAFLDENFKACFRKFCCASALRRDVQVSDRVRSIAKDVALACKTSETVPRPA
human Purinergic Receptor P2Y, P2RY1 (gene 5028), sequence (P47900 whole entry, looked up): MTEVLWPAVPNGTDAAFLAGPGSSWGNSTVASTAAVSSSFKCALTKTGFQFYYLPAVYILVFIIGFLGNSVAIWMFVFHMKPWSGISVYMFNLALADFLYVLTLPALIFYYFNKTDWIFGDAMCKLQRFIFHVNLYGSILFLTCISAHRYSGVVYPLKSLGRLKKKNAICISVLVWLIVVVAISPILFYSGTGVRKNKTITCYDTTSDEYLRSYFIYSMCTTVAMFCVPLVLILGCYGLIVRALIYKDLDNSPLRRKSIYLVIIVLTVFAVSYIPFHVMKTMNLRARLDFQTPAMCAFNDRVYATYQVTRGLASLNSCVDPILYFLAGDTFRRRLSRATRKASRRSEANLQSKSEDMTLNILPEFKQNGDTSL

For `Cc1nn(C)c(Oc2ccccc2)c1C=NOCc1ccc(C(=O)OC(C)(C)C)cc1`, the molecule was classed as inactive in [1]. The AC50 is the concentration giving half of the maximal activity seen. With `C[C@]12C[C@H](O)[C@H]3[C@@H](CCC4=CC(=O)CC[C@@]43C)[C@@H]1CC[C@@H]2C(=O)CO`, the AC50 in test [2] is 39 µM (active).

As to `CC(=O)S[C@@H]1CC2=CC(=O)CC[C@]2(C)[C@H]2CC[C@@]3(C)[C@@H](CC[C@@]34CCC(=O)O4)[C@H]12`, the molecule was classed as inactive in test [1]. Also, the AC50 in [3] is 4.42 µM (active).

For `S=C([S-])NCCNC(=S)[S-].[Mn+2]`, the call in test [4], in test [5] and in [6] was inactive.

For the molecule `N[C@@H](Cc1cc(I)c(Oc2ccc(O)c(I)c2)c(I)c1)C(=O)O`, in test [1], the result was inactive. For `Oc1ccc(C(c2ccc(O)cc2)C(Cl)(Cl)Cl)cc1`, the molecule was classed as inactive in test [1]. Also, the AC50 in test [3] is 5.12 µM (active). For the molecule `COC(=O)c1cccc(C)c1S(=O)(=O)NC(=O)Nc1nc(OCC(F)(F)F)nc(N(C)C)n1`, in test [5], the AC50 was 1.32 µM (active). Turning to `CCCN(CCC)c1c([N+](=O)[O-])cc(C(F)(F)F)c(N)c1[N+](=O)[O-]`, the result in [4] was inactive. `COC(=O)CSc1cc(N=c2sc(=O)n3n2CCCC3)c(F)cc1Cl`: the molecule was classed as inactive in test [7]. Regarding `S=C(S)NCCNC(=S)S.[Mn+2].[S-]C([S-])=NCCN=C([S-])[S-].[Zn+2]`, the AC50 in test [1] was 117 nM (active) and 135 nM (active) and 170 nM (active). Also, the outcome in [3], in test [5], in test [7] and in [6] was inactive.

As for `COC(=O)c1ccccc1C(=O)O`, in test [4], the result was inactive.

In the case of `COC(=O)c1ccc(CNS(C)(=O)=O)cc1S(=O)(=O)NC(=O)Nc1nc(OC)cc(OC)n1`, the outcome in [4] was inactive. With `O=C(O)c1ccccc1`, the result in [8] and in test [5] was inactive. Regarding `CCC(O)=C1C(=O)CC(C(=O)O)CC1=O` (stereo unspecified), the result in test [6] was inactive.

Regarding `O=C(c1ccc(O)cc1O)c1ccc(O)cc1O`, the AC50 is 18.5 µM (active) in test [3] and 17.4 µM (active) in test [9].

For `C=CCOC(Cn1ccnc1)c1ccc(Cl)cc1Cl` (stereo unspecified), the AC50 in test [3] was 4.96 µM (active). For `CN(C)C(=O)Nc1ccc(Cl)c(Cl)c1`, the AC50 in test [10] is 9.69 µM (active). Consider `CC(C)CCCCCCc1ccc(O)cc1`, for which the outcome in test [3] was inactive. Take `COC(=O)c1c(Cl)nn(C)c1S(=O)(=O)NC(=O)Nc1nc(OC)cc(OC)n1`: the molecule was called inactive in test [6]. In the case of `CC(C)(C)[C@@H](O)[C@@H](Cc1ccc(Cl)cc1)n1cncn1`, the call in test [1] and in test [6] was inactive.

For `c1ccc2[nH]c(-c3cscn3)nc2c1`, in [4], the call was inactive. On to `CC(C)(c1ccc(O)cc1)c1ccc(O)cc1`, for which the AC50 in test [3] is 11.2 µM (active); in test [10], 10.3 µM (active) and 5.04 µM (active); in test [9], 18.6 µM (active) and 19 µM (active). The outcome in [10] was inactive.

The record behind these values is PubChem BioAssay (EPA / NIEHS).
